Measured values reported in PubChem BioAssay AID1347383 (Zoeller Lab, School of Medicine, Boston University, 2020).
Active and inactive are the calls of the source.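 Rule for the calls: active = cell survival after UV exposure 2 SD above solvent-only control wells at 10 µM, confirmed on one or two repeats; inactive = the rest.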

Assay: protection of CHO cells from pyrene-fatty acid UV killing, primary screen, phospholipid biosynthesis inhibitor project, ZR-82 cells, Analyticon library, screen 2 (AID 1347383);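 note: survival reflects blocked phospholipid synthesis cutting uptake of the phototoxic fatty acid; compound and fatty acid exposure 3 h then viability read next day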
Conditions: ZR-82 CHO cells, CellTiter Blue, at 10 µM, peroxisome-deficient CHO-K1 variant, with DGAT-1, DGAT-2 and ACAT inhibitors

Q: For `COc1cc(O[C@@H]2O[C@H](CO)[C@@H](O)[C@H](O)[C@H]2O)cc2occ(-c3ccc(O)cc3)c(=O)c12`, which outcome is on record?
A: Its outcome is “inactive”.

Q: With `COc1cc(/C=C/CO)ccc1OC/C=C(\C)CCC=C(C)C` as the compound, how does the outcome read?
A: Its outcome is “inactive”.

Q: Which outcome does the source give for `CC(C)=CCn1cnc(=N)c2[nH]cnc21` here?
A: The outcome was “inactive”.

Q: With `C=C1[C@H]2CC[C@H](C(=O)O)[C@@]23CC[C@H](C3)C1(C)C` as the compound, how does the outcome read?
A: Its outcome is “inactive”.

Q: Which outcome does the source give for `CCC/C=C\CC(N)CC(=O)O` (centres undefined) here?
A: Its outcome is “inactive”.

Q: For `C=C1CC[C@@H](C)[C@](C)(CCc2ccoc2)C/C=C\C=C/1C(=O)O`, which outcome is on record?
A: Its outcome is “inactive”.

Q: With `COc1cc(O)cc(O)c1C(=O)c1ccc(O)c(O)c1` as the compound, how does the outcome read?
A: Its outcome is “inactive”.

Q: With `C=C[C@H](/C=C\c1ccc(O)cc1)c1ccc(O)cc1` as the compound, how does the outcome read?
A: The outcome was “inactive”.

Q: With `COCc1c(OC)cc2c(c1O)C(O)OCC2` (centres undefined) as the compound, how does the outcome read?
A: The outcome was “inactive”.

Q: With `CC1(C)CC2C(O)c3cocc3CC(C)(O)C2C1` (centres undefined) as the compound, how does the outcome read?
A: The outcome was “inactive”.

Q: For `CCCCCC1CC(O)CC(=O)O1` (centres undefined), which outcome is on record?
A: Its outcome is “inactive”.

Q: Which outcome does the source give for `C=C1CCc2occ(C)c2[C@H]2[C@H]1[C@@]13O[C@@]1(C[C@@H](C)[C@H]3OC(C)=O)[C@H]1O[C@@]21C` here?
A: Its outcome is “inactive”.

Q: For `CCC(O)c1cccc(O)c1CN` (centres undefined), which outcome is on record?
A: Its outcome is “inactive”.

Q: For `CC1(C)CCC[C@@]2(C)C1C[C@H]1O[C@@]1(C)[C@]21CC[C@](C)(CC(=O)O)O1` (some centres undefined), which outcome is on record?
A: The outcome was “inactive”.

Q: For `C=C(C(=O)O)C(CCCCCC)C(=O)O` (centres undefined), which outcome is on record?
A: Its outcome is “inactive”.

Q: For `CC(C)c1ccc2c(c1)C(=O)CC1C(C)(C(=O)O)CCCC21C` (centres undefined), which outcome is on record?
A: The outcome was “inactive”.

Q: Which outcome does the source give for `COC1OC(OC)C(O)(CC/C=C(\C)CC/C=C(\C)C(=O)O)C1O` (centres undefined) here?
A: Its outcome is “inactive”.

Q: With `CCCCC[C@H](O)[C@H]1C(=O)OC[C@H]1CO` as the compound, how does the outcome read?
A: Its outcome is “inactive”.

Q: For `CCCCCCCC(=O)C(C)NC(=O)CCC(=O)O` (centres undefined), which outcome is on record?
A: The outcome was “inactive”.
